Compound activity deposited in PubChem by several laboratories.
Measles CPE = protection of cells from measles virus | Measles virus-infected cells, CPE protection, absorbance | protection (pct of control), % at 4 µM | hit rate 1.5% among 140,000 | AID 841; in the data active = protection mostly above about 24%, no sharp cut-off; inactive = mostly below about 26%
CYP2C9 act = CYP2C9 (human) activation; activation factor at 5 µM; AID 1024; recombinant CYP2C9, luciferin-H conversion, luminescence; hits give high values; factor 1 = untreated enzyme, 0 = blocked; hit rate 1.4% among 96,000;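 active = activation factor of 2 or more for CYP2C9 at a 5 µM dose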;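 also: 0 = sulfaphenazole-blocked wells and 1 = vehicle-only wells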
Target sequence (P11712 whole entry, looked up): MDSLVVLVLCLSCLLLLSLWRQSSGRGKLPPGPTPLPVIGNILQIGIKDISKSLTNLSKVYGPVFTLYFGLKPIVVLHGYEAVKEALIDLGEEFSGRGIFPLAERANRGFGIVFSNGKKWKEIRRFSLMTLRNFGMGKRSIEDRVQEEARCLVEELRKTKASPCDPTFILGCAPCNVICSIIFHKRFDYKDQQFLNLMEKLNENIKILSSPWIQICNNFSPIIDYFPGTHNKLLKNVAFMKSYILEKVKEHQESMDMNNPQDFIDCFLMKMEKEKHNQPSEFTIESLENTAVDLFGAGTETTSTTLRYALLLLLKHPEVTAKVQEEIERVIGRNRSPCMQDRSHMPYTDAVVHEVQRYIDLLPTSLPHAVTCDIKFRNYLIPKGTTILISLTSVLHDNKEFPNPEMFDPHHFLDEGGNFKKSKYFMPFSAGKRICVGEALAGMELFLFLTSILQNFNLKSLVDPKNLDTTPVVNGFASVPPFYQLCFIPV
CYP2C19 act = increases human CYP2C19 enzyme activity; P33261; recombinant CYP2C19, luciferin-H EGE luminescence; hits give high values; 0 = fully inhibited enzyme, 1 = untreated enzyme; activation factor at 5 µM; 96,000 tested, under 10 active; AID 1025;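 active = activation factor of at least 2 at 5 µM in the primary screen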;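 also: 0 = wells with 2.5 mM tranylcypromine and 1 = vehicle-only wells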
CYP2C19 inhib = inhibitors of human CYP2C19; inhibition, % at 5 µM; hit rate 21% among 96,000; CYP2C19 Supersomes, luciferin-H EGE luminescence, 30 min; P33261; AID 778;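 active = CYP2C19 inhibition above a set limit at 5 µM in the primary screen, cut at about 50% in these data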;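 also: plate controls were negative control wells for no effect and 2.5 mM tranylcypromine positive control for full effect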
CYP2C9 inh = blocks human cytochrome P450 2C9 | P11712 | CYP2C9 Supersomes, luciferin-H conversion, luminescence | inhibition, % at 5 µM | hit rate 20% among 96,000;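 active = blocking of liver enzyme CYP2C9 beyond about 50% at 5 µM, limit read from the data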
* hit, by the source's call; . = no result given. The list is not random: actives were taken first. Their share in the collection is about 22%.

SMILES | Measles CPE | CYP2C9 act | CYP2C19 act | CYP2C19 inhib | CYP2C9 inh
Cc1ccc(C(=O)CSc2nc(C)cc(C)c2C(N)=O)cc1 | 1 | 0.4 | 0.2 | 77* | 60*
Cc1ccc(NC(=O)CSc2nc3nc(C)cc(C)c3c(=O)[nH]2)cc1 | 10 | 0.7 | 0.9 | 10 | 34
COc1ccc(NC(=O)N(Cc2cc3cc(OC)ccc3[nH]c2=O)CC2CCCO2)cc1 (stereo unspecified) | 4 | 0.8 | 1 | -4 | 23
O=C(CN1CCN(Cc2ccccc2Cl)C1=O)NC1CCCCCCC1 | 4 | 1.1 | 0.3 | 72* | -7
Cc1ccc(-n2nc(C(=O)O)nc2-c2ccccc2)cc1 | 16 | 1.1 | 1.1 | -13 | -9
Cc1c(NC(=O)C(C)Sc2n[nH]c(N)n2)c(=O)n(-c2ccccc2)n1C (stereo unspecified) | 8 | 1.1 | 1.1 | -6 | -12
c1csc(-c2csc3nc(CN4CCOCC4)nc(NCc4ccc5c(c4)OCO5)c23)c1 | 38 | 0.2 | 0.2 | 79* | 84*
CCN(CC)C(=O)CSc1nnc(-c2ccco2)n1Cc1ccco1 | 22 | 0.8 | 0.9 | 8 | 18
CCN(/N=C/C=C/c1ccccc1)c1cc(=O)n(C)c(=O)[nH]1 | 6 | . | . | . | .
CC(=O)N1N=C(c2ccccc2)CC1c1cn(Cc2ccccc2)c2ccccc12 (stereo unspecified) | 2 | . | . | . | .
CC1=C(C(=O)NC(C)C)C2(CCC(C)CC2)OC1=O (stereo unspecified) | 9 | . | . | . | .
O=C(NC(C(=O)N/N=C/c1c2ccccc2cc2ccccc12)c1n[nH]c(=O)c2ccccc12)c1ccccc1 (stereo unspecified) | 5 | 0.6 | 0.6 | 36 | 43
COc1ccc(Cl)cc1NC(=S)N1CCN(C(=O)c2ccco2)CC1 | 3 | 2* | 0.6 | 39 | -95
Cc1ccc(-c2noc(CCC(=O)NCCN3CCc4ccccc4C3)n2)cc1 | 8 | 0.3 | 0.2 | 84* | 72*
Cn1cnnc1SCC(=O)c1ccco1 | 2 | 1.1 | 1.2 | -17 | -13
Fc1cccc(F)c1CN1CCN(c2ncccn2)CC1 | 12 | 0.6 | 0.2 | 79* | 43
CC(=O)c1ccc(NC(=O)c2ccc(S(=O)(=O)c3ccccc3)cc2)cc1 | 25 | . | . | . | .
COc1ccc(C(=O)n2nc(C)cc2C)cc1OC | 27 | 1.1 | 0.7 | 26 | -12
CSc1ccc(-c2c(C#N)c(N)nc3c2CCCC3)cc1 | 40* | 1.1 | 0.9 | 14 | -6
Cc1cc(-c2[nH]nc3c2C(c2cccc(O)c2)C(C#N)=C(N)O3)c(C)s1 (stereo unspecified) | 17 | 0.5 | 0.1 | 88* | 51*
CC1CCN(CC(=O)Nc2sc3c(c2C#N)CCC3)CC1 | 6 | 0.4 | 0.6 | 43 | 56*
COc1ccccc1N1CCN(C(=O)c2cc3c(=O)n(C)c4ccccc4c3n2C)CC1 | 2 | 0.4 | 0.1 | 89* | 61*
CCn1c(C2CC(=O)N(Cc3ccccc3)C2)nc2ccccc21 (stereo unspecified) | 4 | 0.5 | 0.5 | 53* | 45
Cc1cc(C)cc(OCC(=O)Nc2cccc(C(=O)O)c2)c1 | 89* | 0.9 | 1 | -4 | 8
CCn1c(CNc2ccc(Cl)cc2)nnc1SCc1ccc(Cl)cc1 | 2 | . | . | . | .
SMILES | Measles CPE | CYP2C9 act | CYP2C19 act | CYP2C19 inhib | CYP2C9 inh
O=C(COc1ccccc1O)c1cccs1 | 6 | 1 | 0.7 | 27 | -2
CCOC(=O)c1cnn(CCOC(=O)C(C)(C)C)c1NC(=O)C(C)(C)C | 12 | 1.2 | 1 | -5 | -16
CCN1C(=O)c2cccc3c(S(=O)(=O)Nc4ccccn4)ccc1c23 | 5 | 0.4 | 0.8 | 20 | 65*
CC1CCC/C(=N\NC(=O)COc2ccc(Cl)cc2Cl)C1 (stereo unspecified) | 0 | 0.7 | 0.2 | 80* | 35
COc1ccc(OC)c(NC(=O)C2CCN(c3cc(-c4ccccc4)nc4ncnn34)CC2)c1 | 2 | 0.7 | 0.5 | 52* | 32
Cc1cc(C)n(-c2nc(C)nc3sc4c(c23)CCC(C)C4)n1 (stereo unspecified) | 4 | 1 | 0.8 | 18 | 0
CC(C)NC(=O)COC(=O)c1cc(Br)ccc1Cl | 52* | . | . | . | .
CCNC(=O)NC(=O)C(C)On1nnc2ccc(S(=O)(=O)N(CC)CC)cc21 (stereo unspecified) | 5 | . | . | . | .
